High-throughput results: PubChem, several laboratories
CYP2C19 activ: activators of human cytochrome P450 2C19 | P33261 | recombinant CYP2C19, luciferin-H EGE luminescence; stronger effect = higher value; 0 = fully inhibited enzyme, 1 = untreated enzyme | activation factor at 5 µM | 96,000 tested, under 10 active;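 active = activation factor of at least 2 at 5 µM in the primary screen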
PostGolgi ctrl: inhibits growth of the yeast control strain; efflux-deficient yeast background strain, growth absorbance A615, 16 h; inhibition, % at 10 µM; actives 5% (n = 98,000); AID 738
CYP2C9 act: increases human cytochrome P450 2C9 activity | P11712 | recombinant CYP2C9, luciferin-H conversion, luminescence; stronger effect = higher value; factor 1 = untreated enzyme, 0 = blocked | activation factor at 5 µM | actives 1.4% (n = 96,000) | AID 1024;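 active = activation factor of 2 or more for CYP2C9 at a 5 µM dose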
Target sequence (P11712 whole entry, looked up): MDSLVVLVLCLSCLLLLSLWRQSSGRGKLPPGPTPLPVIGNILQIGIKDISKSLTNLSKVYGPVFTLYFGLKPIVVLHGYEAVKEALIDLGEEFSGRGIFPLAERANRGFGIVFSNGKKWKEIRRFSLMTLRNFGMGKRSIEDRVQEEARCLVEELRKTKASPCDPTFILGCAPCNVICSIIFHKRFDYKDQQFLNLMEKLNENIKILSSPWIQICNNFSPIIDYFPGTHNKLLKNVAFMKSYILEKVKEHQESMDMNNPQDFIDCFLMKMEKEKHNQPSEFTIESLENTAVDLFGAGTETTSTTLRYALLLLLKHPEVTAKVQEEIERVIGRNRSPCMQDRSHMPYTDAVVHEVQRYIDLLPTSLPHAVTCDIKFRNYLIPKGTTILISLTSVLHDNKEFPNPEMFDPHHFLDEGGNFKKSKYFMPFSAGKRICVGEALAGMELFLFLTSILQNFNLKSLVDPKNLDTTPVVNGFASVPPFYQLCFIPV
CYP2C9 inhib: blocks human cytochrome P450 2C9. CYP2C9 Supersomes, luciferin-H conversion, luminescence. inhibition, % at 5 µM. P11712. AID 777. actives 20% (n = 96,000);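 active = blocking of liver enzyme CYP2C9 beyond about 50% at 5 µM, limit read from the data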
PostGolgi yeast: growth inhibition of a yeast mutant, post-Golgi transport screen; post-Golgi transport phenotypic cell assay; inhibition, % at 10 µM; actives 0.9% (n = 98,000); AID 739;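 note: yeast cells grown in 1536-well plates; yeast grown about 18 h at 30C before absorbance read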
CYP2C19 inhib: blocks human cytochrome P450 2C19; P33261; CYP2C19 Supersomes, luciferin-H EGE luminescence, 30 min; inhibition, % at 5 µM; actives 21% (n = 96,000); AID 778;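 active = CYP2C19 inhibition above a set limit at 5 µM in the primary screen, cut at about 50% in these data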
Large screens that a line does not name were inactive. The list is not random: actives were taken first. Their share in the collection is about 32%. Cut-off read from the data, not from the text of the source, unless noted: active = inhibition above about 30%; inactive = the rest.

O=S(Cc1ccc(Cl)cc1)CC(O)(c1ccccc1)c1ccccc1 (configuration not stated)	CYP2C19 inhib 80
CC(C)COC(=O)C(C#N)c1nc2ccccc2nc1N1CCN(Cc2ccc3c(c2)OCO3)CC1 (configuration not stated)	CYP2C9 inhib 79
CCN(CC)C(=O)c1sc(NC(=O)c2ccc(C)c([N+](=O)[O-])c2)c(C#N)c1C	none
O=C1NC2(CCCC2)N=C1c1ccc(Cl)cc1	CYP2C19 inhib 84.1
COCCCn1c(SCC(=O)OC2CCCCC2)nnc1-c1cccs1	CYP2C19 inhib 85
COc1ccc(-c2nnc3n2N=C(c2ccccc2)CS3)cc1OC	CYP2C9 inhib 76, CYP2C19 inhib 52 (no result: PostGolgi ctrl, PostGolgi yeast)
c1cncc(-c2nc(-c3cccs3)cs2)c1	CYP2C19 inhib 70.4
Cc1cc(Cl)c(S(=O)(=O)NC(C(=O)O)C(C)C)cc1OCC(=O)NC1CCCCC1 (configuration not stated)	none
COc1ccc(CC(=O)Nc2cc(C)ccn2)cc1	CYP2C19 inhib 85
CCCCN(Cc1ccco1)C(=O)Cn1ncc2c(=O)oc3ccc(C)cc3c21	none
CCOC(=O)c1c(C)[nH]c(C(=O)C(C)OC(=O)c2oc3ccccc3c2COC)c1C (configuration not stated)	none
COc1ccc(C2=Nn3c(nnc3-c3ccccc3)SC2)cc1OC	CYP2C19 inhib 72
Cc1cc(C(=O)OCC(=O)Nc2ccc(S(=O)(=O)N3CCOCC3)cc2)c(C)o1	CYP2C9 inhib 73
C/C(=N/NS(=O)(=O)c1ccc(Cl)cc1)c1cccc(NC(=O)c2ccc(Cl)cc2Cl)c1	CYP2C9 inhib 97, CYP2C19 inhib 75
Cc1nc(N)sc1-c1csc(Nc2ccccc2)n1	CYP2C9 inhib 83.1, CYP2C19 inhib 85.0
COc1ccc(NC(=O)CSc2nc3ncccc3[nH]2)cc1OC	none
CCc1nnc(NC(=O)CSc2ncnc3c2cnn3-c2ccc(OC)cc2)s1	none
Cn1c(C(=O)NC2CCCCC2)cc2c(=O)n(C)c3ccccc3c21	none
CNC(=O)CN(C1CCCCC1)S(=O)(=O)c1ccc(F)cc1	CYP2C19 inhib 66
O=C(COc1ccc(S(=O)(=O)N2CCCCC2)cc1)N1CCCCCC1	none
O=C(CCc1nc2ccccc2[nH]1)Nc1ccc2c(c1)OCO2	none
Cc1ccc(C)c(S(=O)(=O)N2CCN(CC(=O)Nc3cc(C)on3)CC2)c1	CYP2C9 act 2.3
CCOC(=O)CCSc1nc(C)cc(C(F)(F)F)c1C#N	CYP2C19 inhib 61
COc1cc(C(=O)N2CCN(C(=O)C(Cc3cc(C)ccc3C)NC(C)=O)CC2)cc(OC)c1OC (configuration not stated)	none (no result: CYP2C19 activ, CYP2C9 act, CYP2C9 inhib, CYP2C19 inhib)
Cc1cccc(C)c1OCC(=O)Nc1ncn[nH]1	CYP2C19 inhib 63
NC(=O)NC(=O)COC(=O)c1ccccc1Oc1ccccc1	none
O=C(Nc1ccccc1N1CCOCC1)c1ccc(Br)o1	none
Clc1cc(NCc2cccs2)ccc1N1CCOCC1	CYP2C9 inhib 81, CYP2C19 inhib 94
N#Cc1c(N)c(C#N)c(-c2ccc(O)cc2)c2c1CCCC2	PostGolgi ctrl 34
Cc1nnc(SCC(=O)Nc2sc3c(c2C#N)CCCCC3)n1N	none
COc1cccc2cc3c(=O)oc4ccccc4c3nc12	none
CCOc1ccc(CCNC(=O)CCCN2C(=O)c3ccccc3C2=O)cc1OCC	none
C#CC[N+](C)(C)C(C#Cc1ccccc1)CC=C (configuration not stated)	none
O=C(CN1C(=O)c2cccc3cccc(c23)C1=O)N1CCCCCC1	none
COCC(=O)Nc1ccc(S(=O)(=O)NCCc2ccccc2)cc1	CYP2C9 inhib 69.0, CYP2C19 inhib 95.1
O=C(CN1C(=O)NC2(CCCCCCC2)C1=O)NC(=O)NCc1ccco1	PostGolgi ctrl 38
Cc1ccc(/C=C/C(O)=C2/C(=O)N(C)C3(C)CC2c2ccccc2O3)cc1 (configuration not stated)	PostGolgi ctrl 44
Cc1cccc(CSc2ncnc3nc[nH]c23)c1	CYP2C19 inhib 71.8
CCOC(=O)C1CCCN(S(=O)(=O)c2cccs2)C1 (configuration not stated)	none
C=CCn1c(SCC(=O)Nc2nccs2)nnc1-c1ccco1	CYP2C19 inhib 85.3
CCCc1nn(C(=O)c2ccccc2)c2c1C(=O)CC(C)(C)C2	none
COc1ccc(NS(=O)(=O)c2ccc(-n3nnc4ccccc43)c([N+](=O)[O-])c2)cc1	CYP2C9 inhib 93, CYP2C19 inhib 74
c1ccc(CN2CCN(c3ncnc4c3[nH]c3ccccc34)CC2)cc1	CYP2C9 inhib 54.7, CYP2C19 inhib 54.2
CCOc1ccccc1NC(=O)C(=O)NCC1CCCN1CC (configuration not stated)	none
COc1ccc(N(CC(=O)Nc2cccc(N(C)S(C)(=O)=O)c2)S(C)(=O)=O)cc1OC	none
COc1ccc(C(=O)n2nc(C)cc2Nc2ccccc2)cc1	CYP2C9 inhib 75.1
O=C(Cc1cscn1)c1ccc(O)cc1O	none
CS(=O)(=O)N(CC(=O)Nc1ccccc1)Cc1ccc(Cl)cc1	CYP2C9 inhib 88.7, CYP2C19 inhib 96.1
COc1ccc(OC)c(N(CC(=O)O)S(=O)(=O)c2ccc(OC)c(OC)c2)c1	none
O=C(c1ccccc1)c1cncc(Br)c1	none
CC(C)(C)NC(=O)CSc1nnc(-c2ccccn2)n1-c1ccccc1	CYP2C19 inhib 53 (no result: PostGolgi ctrl)
CCCc1nc2ccccc2c(=O)n1/N=C/c1ccccc1O	CYP2C9 inhib 86.3, CYP2C19 inhib 61.9
COC(=O)C(C(=O)Nc1cc(C)on1)C1CCCCCC1 (configuration not stated)	CYP2C9 inhib 52, CYP2C19 inhib 64
O=C1N=C(c2ccccc2)S/C1=C\c1cccs1	none
Cc1nnc(SCC(=O)Nc2nsc(-c3ccc(Cl)cc3)n2)s1	none
CCCCCn1c(CNC(=O)CCC)nc2ccccc21	none
COC(=O)c1sc(NC(=O)C(C)C)c(C(=O)OC)c1C	CYP2C19 inhib 53
O=C(CN(c1ccc(Cl)cc1)S(=O)(=O)c1ccccc1)N1CCN(c2ccccc2)CC1	CYP2C9 inhib 92, CYP2C19 inhib 97
COc1ccccc1C(O)Cc1nc2ccccc2n1C (configuration not stated)	CYP2C19 inhib 95
O=C(NCCc1ccccc1)C1CCN(S(=O)(=O)c2cccnc2)CC1	none
c1cc2c(cc1C1CCCN1)OCCCO2 (configuration not stated)	none
CC1=C(C(=O)Nc2ccccc2)C(c2ccncc2)C(C#N)=C(SCC(=O)NC(C)C)N1 (configuration not stated)	CYP2C9 inhib 65, CYP2C19 inhib 78
c1ccc(-c2nnc3sc(Cc4cccs4)nn23)cc1	PostGolgi ctrl 30 (no result: CYP2C19 activ, CYP2C9 act, CYP2C9 inhib, CYP2C19 inhib)
O=C(Nc1ccc2oc(=O)ccc2c1)c1cccnc1Cl	PostGolgi yeast 31.6 (no result: CYP2C19 activ, CYP2C9 act, CYP2C9 inhib, CYP2C19 inhib)
CCOC(=O)c1cnc(SCC(=O)Nc2ccc(NC(=O)CC)c(OC)c2)nc1N	none
